Compound activity from PubChem.
Only some compounds are listed: those with a hit (about 7.8% of all), similar ones and a draw of the others.
Lassa entry inh – inhibitors of Lassa virus binding or cell entry; hit rate 1.2% among 300,000; Potency, µM (highest dose often 37.9 µM), hits mostly inhibitors; Lassa virus pseudotype entry inhibition, cell reporter; AID 540256; calls by dose curve; tested in HEK293 cells; also: nearly all actives have a fitted effect of over 50% in size
VACV mCherry inh – inhibitors of vaccinia virus infection (mCherry reporter signal); Vaccinia virus mCherry reporter infection, fluorescence; Potency, µM (doses to about 36.5 µM), usual class: inhibitors; hit rate 0.63% among 310,000; calls by dose curve; tested in A549 cells; also: nearly all actives have a fitted effect of over 35% in size
Marburg entry inh – Marburg virus entry inhibition; Marburg virus pseudotyped entry inhibition, cell reporter; Potency, µM (titrated, usually from 37.8 µM), actives largely listed as inhibitors; hit rate 1.8% among 300,000; AID 540276; calls by dose curve; tested in HEK293 cells
HCV inh – blocks hepatitis C virus | Potency, µM (series often up to 41.8 µM), hits mostly inhibitors | Huh7.5.1 HCVcc-Cre infection, luciferase reporter, 44 h | hit rate 3.4% among 340,000 | AID 651820; active = well fitted inhibition curve with a large enough effect; inconclusive = small, poorly fitted or top-dose-only effect, or another doubt; inactive = no such curve, though single readings can be large or run the other way
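HCVcc-Cre virus at an moi near 0.5 was added right after compound to cells cultured 4 h from seeding (1,000 cells/well). Luciferase activity was determined 44 h later, 15 min after substrate addition at RT.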
VACV Venus inh – inhibitors of vaccinia virus (Venus reporter) | Potency, µM (highest dose often 36.5 µM), usual class: inhibitors | AID 720580 | hit rate 0.46% among 330,000 | Vaccinia virus Venus reporter expression, fluorescence; calls by dose curve; tested in A549 cells; also: nearly all actives have a fitted effect of over 30% in size
HCMV antiviral – inhibitors of human cytomegalovirus | HFF cells, HCMV-luciferase reporter, 72 h; hits give low values | activity change, negative = inhibition, % at 57.5 µM | hit rate 4.5% among 410,000; in the data active = activity change below about -60%; inconclusive = no clear call, values can overlap the other calls; inactive = above about -39%
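Two compound doses tested in HFFs infected with HCMV-luciferase, MOI 1 PFU/cell, 72 h at 37C. Lysate luminescence read with OneGlo; data normalized against buffer-only and 10uM Salinomycin inhibitor controls.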
Numbers stand for hits; [ ] = dose if it differs, or a comment.

Results for Cc1ccc(NC(=O)CSc2nc3nc(C)c(Cc4ccccc4)c(C)n3n2)cc1 ?
Lassa entry inh: inactive; VACV mCherry inh: inactive; VACV Venus inh: inactive; HCMV antiviral: inactive

What do the screens show for `Cc1ccc(C)c(NC(=O)CN(C)C(=O)[C@@H](NC(N)=O)C(C)C)c1`?
Lassa entry inh: inactive; VACV mCherry inh: inactive; Marburg entry inh: inactive; HCV inh: inactive; VACV Venus inh: inactive; HCMV antiviral: inactive

How did O=C(C#Cc1ccccc1)c1ccc([N+](=O)[O-])cc1 do in these assays?
Lassa entry inh: inconclusive; VACV mCherry inh: inactive; Marburg entry inh: inactive; HCV inh: inconclusive; VACV Venus inh: inactive; HCMV antiviral: -88

How did CCC(NC(=O)c1ccc2nc(Cc3ccc(OC)cc3)oc2c1)c1ccncc1 (stereo not drawn) do in these assays?
HCV inh: inactive; HCMV antiviral: active

Results for O=C1CCC[C@H]2[C@@H](Cc3ccccc3)[C@@H](NCc3ccccc3)CC[C@]23CCCN13 ?
HCMV antiviral: inactive

How did CC(=O)N1CCOc2cc(S(=O)(=O)NCc3ccccc3Cl)c(C)cc21 do in these assays?
Lassa entry inh: inconclusive; VACV mCherry inh: inactive; VACV Venus inh: inactive; HCMV antiviral: inactive

How did Cc1cc(C(=O)CN2C(=O)c3ccccc3S2(=O)=O)c(C)n1C(C)C do in these assays?
Lassa entry inh: 2µM; VACV mCherry inh: inactive; Marburg entry inh: 0.5µM; HCV inh: inactive; VACV Venus inh: inactive; HCMV antiviral: active

What do the screens show for `COc1ccccc1Nc1ccc(Nc2ccccc2OC)nn1`?
Lassa entry inh: inactive; VACV mCherry inh: inactive; Marburg entry inh: inactive; HCV inh: inactive; VACV Venus inh: inactive; HCMV antiviral: inactive

What do the screens show for `COCCn1c(C)cc(C(=O)COC(=O)c2ccccc2Br)c1C`?
VACV mCherry inh: inactive; HCV inh: inactive; VACV Venus inh: inactive; HCMV antiviral: -82.5

What do the screens show for `CC(=O)Nc1ccccc1NC(=O)c1ccc(C)cc1C`?
Lassa entry inh: inactive; VACV mCherry inh: inactive; Marburg entry inh: inconclusive; HCV inh: inactive; VACV Venus inh: inactive; HCMV antiviral: -62.6

What do the screens show for `O=C(Nc1nnc(C2=COCCO2)o1)c1ccc(S(=O)(=O)N2CCCC2)cc1`?
Lassa entry inh: inactive; VACV mCherry inh: inactive; Marburg entry inh: inactive; HCV inh: inactive; VACV Venus inh: inactive; HCMV antiviral: inconclusive

How did Cc1ccc(C)c(N(C)C(=O)c2cn(C)c(=O)c3ccccc23)c1 do in these assays?
Lassa entry inh: inactive; VACV mCherry inh: inactive; Marburg entry inh: inconclusive; VACV Venus inh: inactive; HCMV antiviral: inactive

How did COc1cccc(NC(=O)c2sc3nc(C)c(C(=O)Nc4ccc(Cl)cc4)c(-c4ccc(Br)cc4)c3c2N)c1 do in these assays?
Lassa entry inh: inconclusive; VACV mCherry inh: inactive[7.34 µM]; Marburg entry inh: inconclusive; VACV Venus inh: inactive[7.34 µM]; HCMV antiviral: inactive

How did O=C(O)c1ccccc1C(=O)N1CCN(c2ncccn2)CC1 do in these assays?
Lassa entry inh: inactive; VACV mCherry inh: inactive; Marburg entry inh: inactive; HCV inh: inactive; VACV Venus inh: inactive; HCMV antiviral: inactive

What do the screens show for `COc1ccc(S(=O)(=O)N2CCOC2CNC(=O)C(=O)NCCc2ccc(OC)c(OC)c2)cc1` (stereo not drawn)?
Lassa entry inh: inconclusive; VACV mCherry inh: inactive; Marburg entry inh: inconclusive; HCV inh: inconclusive; VACV Venus inh: inactive; HCMV antiviral: -68

Results for O=CC(=O)c1ccc(F)cc1 ?
VACV mCherry inh: inactive; VACV Venus inh: inactive

Results for COCCNC(=O)CCn1c(=O)c2cc(OC)c(OC)cc2n(CC(=O)Nc2ccc(Cl)cc2F)c1=O ?
Lassa entry inh: inactive; VACV mCherry inh: inactive; Marburg entry inh: inactive; VACV Venus inh: inactive; HCMV antiviral: inactive

What do the screens show for `CCN(CC)C(=O)c1cc2c(=O)n3cccc(C)c3nc2s1`?
Lassa entry inh: inactive; VACV mCherry inh: inactive; Marburg entry inh: inconclusive; HCV inh: inactive; VACV Venus inh: inactive; HCMV antiviral: inactive

What do the screens show for `Cc1[nH]n(-c2cccc3ccccc23)c(=O)c1/C=N/NC(=O)c1cccc([N+](=O)[O-])c1`?
Lassa entry inh: inactive; VACV mCherry inh: inactive; Marburg entry inh: inconclusive; HCV inh: inconclusive; VACV Venus inh: inactive; HCMV antiviral: -101

How did COc1cnc(-c2ccccn2)nc1Sc1cccc(Cl)c1 do in these assays?
Lassa entry inh: inconclusive; Marburg entry inh: inconclusive; HCV inh: 7.1µM; HCMV antiviral: -64

What do the screens show for `COc1ccc(F)cc1C(=O)C1CCCN(Cc2cccn2-c2ccccn2)C1` (stereo not drawn)?
Lassa entry inh: 10µM; VACV mCherry inh: inconclusive; Marburg entry inh: inconclusive; HCV inh: inconclusive; VACV Venus inh: inactive; HCMV antiviral: inconclusive

Results for CCCCCOc1ccc(NC(=O)c2cc(SC)ccc2Cl)cc1 ?
Lassa entry inh: inactive; VACV mCherry inh: inactive; Marburg entry inh: inactive; HCV inh: inconclusive; VACV Venus inh: inactive; HCMV antiviral: -60

How did CCOCCCNC(=O)c1cc(Sc2ccc(C)cc2)nc2ccccc12 do in these assays?
Lassa entry inh: inconclusive; VACV mCherry inh: inactive; Marburg entry inh: inconclusive; HCV inh: inconclusive; VACV Venus inh: inactive; HCMV antiviral: -60.4

Results for O=S(=O)(NCC(c1cccs1)S(=O)(=O)c1ccccc1)c1ccc(F)cc1 (stereo not drawn) ?
Lassa entry inh: inactive; VACV mCherry inh: inactive; VACV Venus inh: inactive; HCMV antiviral: inactive

How did COc1ccc(NC(=O)Nc2cccc([N+](=O)[O-])c2)cc1Cl do in these assays?
Lassa entry inh: inactive; VACV mCherry inh: inconclusive; Marburg entry inh: inconclusive; HCV inh: inconclusive; VACV Venus inh: inconclusive; HCMV antiviral: -100

How did CCCCCC(=O)NC(=S)Nc1ccc(NC(=O)c2ccco2)cc1 do in these assays?
Lassa entry inh: inactive; VACV mCherry inh: inactive; Marburg entry inh: inactive; HCV inh: inactive; VACV Venus inh: inactive; HCMV antiviral: inconclusive

What do the screens show for `Cc1cccc(Oc2nc3ccccn3c(=O)c2/C=C(\C#N)C(=O)NC2CCS(=O)(=O)C2)c1C` (stereo not drawn)?
Lassa entry inh: inconclusive; VACV mCherry inh: inactive; Marburg entry inh: inconclusive; HCV inh: inactive; VACV Venus inh: inactive; HCMV antiviral: -96.3

How did COc1ccc2[nH]c(C)c(CCN(Cc3cccs3)C(=S)Nc3ccccc3)c2c1 do in these assays?
VACV mCherry inh: inactive; Marburg entry inh: inactive; HCV inh: inconclusive; VACV Venus inh: inconclusive; HCMV antiviral: inconclusive

How did Cc1ccc(NC(=O)c2ccc(=O)[nH]n2)cc1S(=O)(=O)Nc1ccc(SC(F)F)cc1 do in these assays?
HCV inh: 3.16µM; HCMV antiviral: inactive

Results for CC(=O)Nc1ccc(Nc2cc3c(cn2)nc(-c2cccc(F)c2)n3C)cc1 ?
HCMV antiviral: inactive

Results for CCOC(=O)c1ccc(NC(=O)Nc2ccon2)cc1 ?
HCV inh: inactive; HCMV antiviral: active

How did O=S(=O)(c1ccc(SCCOc2ccccc2Cl)nc1)N1CCCC1 do in these assays?
HCV inh: 13µM; HCMV antiviral: inactive

Results for COc1cc(CNCCN2CCOCC2)ccc1OCc1ccc(Cl)cc1 ?
Lassa entry inh: inactive; Marburg entry inh: inconclusive; HCV inh: 7.1µM; VACV Venus inh: inactive; HCMV antiviral: inactive

How did O=C(CCl)Nc1ccccc1C(=O)c1ccccc1 do in these assays?
HCV inh: inconclusive; HCMV antiviral: inactive
